# JMJD2A Tudor: blocks the human JMJD2A Tudor domain; AlphaScreen JMJD2A-Tudor / H3K4me3 peptide binding; Potency, µM (titrated, usually from 114 µM), for inactives: at the highest dose activity change, negative = inhibition, most hits filed as inhibitors; 390,000 tested, 4.4% active; note: % is set by controls: 0 for no effect and ±100 for the full control effect; nearly all actives have a fitted effect of over 50% in size
# BAZ2B inh: BAZ2B (human) inhibition. Potency, µM (doses to about 114 µM), for the others: top-dose activity change, negative = inhibition, usual class: inhibitors. Q9UIF8. 360,000 tested, 4.4% active. AlphaScreen BAZ2B-H3K14Ac peptide displacement; note: % is set by controls: 0 for no effect and ±100 for the full control effect; nearly all actives have a fitted effect of over 60% in size
# Target sequence (Q9UIF8 whole entry, looked up): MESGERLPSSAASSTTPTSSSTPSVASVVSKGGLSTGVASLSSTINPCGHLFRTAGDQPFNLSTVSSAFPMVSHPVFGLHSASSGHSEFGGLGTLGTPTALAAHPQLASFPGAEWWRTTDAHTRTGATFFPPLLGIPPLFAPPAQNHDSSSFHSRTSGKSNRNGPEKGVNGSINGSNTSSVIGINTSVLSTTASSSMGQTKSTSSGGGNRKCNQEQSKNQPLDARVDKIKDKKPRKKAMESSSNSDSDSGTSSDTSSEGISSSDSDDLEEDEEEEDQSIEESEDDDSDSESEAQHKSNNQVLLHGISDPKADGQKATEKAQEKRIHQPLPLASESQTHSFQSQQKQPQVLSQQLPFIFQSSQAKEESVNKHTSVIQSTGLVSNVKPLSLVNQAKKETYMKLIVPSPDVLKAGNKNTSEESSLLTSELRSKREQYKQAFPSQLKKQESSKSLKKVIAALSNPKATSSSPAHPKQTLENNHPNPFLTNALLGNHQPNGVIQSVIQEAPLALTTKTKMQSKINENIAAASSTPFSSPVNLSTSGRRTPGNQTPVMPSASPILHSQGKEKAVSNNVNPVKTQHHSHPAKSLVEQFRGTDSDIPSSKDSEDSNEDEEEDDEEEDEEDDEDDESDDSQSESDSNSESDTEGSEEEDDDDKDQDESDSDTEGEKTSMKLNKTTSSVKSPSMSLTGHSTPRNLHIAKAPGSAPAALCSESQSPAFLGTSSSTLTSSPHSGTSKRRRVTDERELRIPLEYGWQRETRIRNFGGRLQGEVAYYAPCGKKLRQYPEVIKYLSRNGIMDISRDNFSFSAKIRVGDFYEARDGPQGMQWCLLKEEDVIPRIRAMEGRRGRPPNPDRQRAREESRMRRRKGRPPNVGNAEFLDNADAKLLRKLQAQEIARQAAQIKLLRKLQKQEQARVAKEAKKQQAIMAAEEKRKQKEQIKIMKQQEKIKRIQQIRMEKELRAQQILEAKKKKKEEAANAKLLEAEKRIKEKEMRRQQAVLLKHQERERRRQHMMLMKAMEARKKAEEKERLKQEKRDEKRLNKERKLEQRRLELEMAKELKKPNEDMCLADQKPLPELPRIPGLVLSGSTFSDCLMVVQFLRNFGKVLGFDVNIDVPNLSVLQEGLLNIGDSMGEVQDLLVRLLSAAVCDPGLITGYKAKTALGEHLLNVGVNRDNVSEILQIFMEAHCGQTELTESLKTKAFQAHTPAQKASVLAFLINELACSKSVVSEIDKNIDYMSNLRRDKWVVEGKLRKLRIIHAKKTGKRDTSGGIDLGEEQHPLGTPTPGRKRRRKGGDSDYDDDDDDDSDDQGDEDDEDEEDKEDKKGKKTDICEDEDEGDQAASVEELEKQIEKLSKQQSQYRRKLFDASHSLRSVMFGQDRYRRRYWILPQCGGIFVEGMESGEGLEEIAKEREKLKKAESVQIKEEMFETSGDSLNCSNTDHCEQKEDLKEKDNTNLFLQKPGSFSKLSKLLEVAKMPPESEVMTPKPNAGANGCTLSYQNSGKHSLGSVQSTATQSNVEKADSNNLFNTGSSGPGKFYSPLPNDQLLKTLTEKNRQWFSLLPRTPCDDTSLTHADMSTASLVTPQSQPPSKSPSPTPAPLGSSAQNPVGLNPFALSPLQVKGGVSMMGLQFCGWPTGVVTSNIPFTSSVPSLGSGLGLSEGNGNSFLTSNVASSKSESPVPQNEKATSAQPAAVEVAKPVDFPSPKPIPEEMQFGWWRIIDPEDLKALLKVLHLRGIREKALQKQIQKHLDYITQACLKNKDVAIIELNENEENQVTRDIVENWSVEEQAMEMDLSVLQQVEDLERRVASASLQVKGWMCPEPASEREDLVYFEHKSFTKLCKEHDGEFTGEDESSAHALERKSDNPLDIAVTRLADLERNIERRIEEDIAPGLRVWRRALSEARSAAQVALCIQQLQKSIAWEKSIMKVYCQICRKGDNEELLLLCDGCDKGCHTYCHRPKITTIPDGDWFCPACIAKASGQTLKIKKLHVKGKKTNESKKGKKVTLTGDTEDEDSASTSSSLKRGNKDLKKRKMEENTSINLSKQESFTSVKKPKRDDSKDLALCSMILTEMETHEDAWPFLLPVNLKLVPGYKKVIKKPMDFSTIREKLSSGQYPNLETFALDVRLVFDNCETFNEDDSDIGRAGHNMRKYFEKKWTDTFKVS
#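 AlphaScreen displacement of biotin-H3(5-23)K14Ac peptide (50 nM final) from BAZ2B (50 nM final) in PBS pH 7.4, 0.01% Tween-20; complex preformed 30 min RT, then compounds (top 110 uM) 30 min RT, beads 20 min dark.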
# G9a inh: blocks human histone lysine methyltransferase G9a; 350,000 tested, 8.8% active; AID 504332; G9a H3K9 monomethylation, AlphaScreen, 2 h; Potency, µM (doses to about 102 µM), for the others: at the highest dose activity, negative = inhibition, most hits filed as inhibitors; Q96KQ7; note: % is set by controls: 0 for no effect and ±100 for the full control effect; nearly all actives have a fitted effect of over 75% in size
#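 Methyltransferase reactions run at room temperature for 2 h (20 nM enzyme, 500 nM biotin-H3K9 peptide, 20 uM SAM) after a 15 min compound preincubation; product detected by AlphaScreen beads and anti-H3K9me1 antibody.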
# PLK1 PBD inh: inhibitors of human PLK1 polo-box domain binding | Plk1 PBD binding of FITC phosphopeptide, fluorescence polarization | Potency, µM, without a hit: max response, negative = inhibition, most hits filed as inhibitors | 360,000 tested, 2.8% active | AID 720504; note: series mostly up to about 57 µM; % is set by controls: 0 for no effect and ±100 for the full control effect; nearly all actives have a fitted effect of over 65% in size
# Sfp PPTase inh: inhibitors of Bacillus subtilis Sfp phosphopantetheinyl transferase; Potency, µM, inactives show largest response in the series, negative = inhibition, most hits filed as inhibitors; Biochemical Sfp PPTase activity, qHTS; 310,000 tested, 3.5% active;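 note: the enzyme is Sfp with the accession as filed and its product quenches rhodamine fluorescence; 0% = enzyme reaction without inhibitor and -100% = no enzyme wells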
#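 Compounds were incubated with enzyme (final 15 nM) for 15 min at room temperature before substrate addition started the reaction. Fluorescence at 525 nm excitation, 598 nm emission was recorded immediately and after 30 minutes.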
# HP1b chromo inh: blocks HP1-beta chromodomain binding to methylated histone tails; P83916; AlphaScreen HP1-beta / biotin-H3K9me3 peptide binding; Potency, µM (doses to about 114 µM), for the others: at the top dose activity change, negative = inhibition, usual class: inhibitors; 390,000 tested, 0.56% active; note: nearly all actives have a fitted effect of over 70% in size
#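 HP1-beta protein (50 nM final) preincubated 30 min at room temperature with biotinylated H3(1-18)K9me3 peptide (50 nM) in PBS pH 7.4, 0.01% Tween-20, then compound added for 30 min. AlphaScreen streptavidin donor/nickel chelate acceptor beads (10 ug/mL final), 30 min dark, luminescence read.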
# Numbers without * were called inactive; ? = inconclusive; . = no result given; ! = not active in a repeat; [ ] = remark or other dose. The list is not random: actives were taken first. Their share in the collection is about 12%. Calls come from the whole dose curve; as a rule, active = well fitted curve in the direction sought with a large enough effect; inconclusive = small, poorly fitted or top-dose-only effect, or another doubt; inactive = no such curve, though single readings can be large; an effect the other way counts as inactive or inconclusive. Potency is the fitted concentration of half-maximal effect.
SMILES,JMJD2A Tudor,BAZ2B inh,G9a inh,PLK1 PBD inh,Sfp PPTase inh,HP1b chromo inh
O=C(NCC(=O)N1CCCC1)c1ccc(Br)cc1,-13%,5%,43%,-3%,4%,24%
Cc1cccc(N2CC(C(=O)Nc3nnc(SCCC4OCCO4)s3)CC2=O)c1 (stereo not given),?,-25%,22µM*,?,-25%,-8%
COc1ccc(C(C(=O)Nc2ccc(C(C)C)cc2)N(Cc2ccco2)C(=O)CC2NC(=O)NC2=O)cc1 (stereo not given),-33%,40µM*,8.9µM*,-1%,-17%,-2%
Cc1cccn2c(=O)c3cc(S(=O)(=O)c4ccc(F)cc4)c(=N)n(Cc4ccco4)c3nc12,-4%,-1%,-6%,1%,-12%,35%
CC(=O)OCC1=C(C(=O)O)N2C(=O)[C@@H](NC(=O)Cc3cccs3)[C@H]2SC1,79µM*,50µM*,7.5µM*!,?,?,-10%
CCOC(=O)/C(C#N)=C1\C(=O)N(Cc2ccccc2)c2ccccc21,20µM*,35µM*,.,3.4µM*,35µM*,14µM*
Cc1ccccc1C(=O)Nc1nc(=S)ss1,?,2%,13µM*,11µM*,22µM*,-42%
COc1ccc(Nc2c3c(nc4ccc(NC(=O)c5ccc(F)cc5)cc24)CCCC3)cc1OC,56µM*,32µM*,?,.,.,?
N#Cc1ccc(CN2CCC3(CC2)CCN(C(=O)c2cccc(F)c2)CC3)cc1,.,.,-2%[12.7 µM],.,14%,.
COc1cc(/C=N/Nc2nc(N3CCCC3)nc(N3CCCC3)n2)ccc1OCc1ccccc1F,-35%,-14%,.,-8%,-1%,15%
CCOC(=O)c1c(NC(=O)c2cc(C(C)C)on2)sc(C(C)=O)c1C,2%,-18%,7.9µM*!,-16%,4%,-4%
O=C(OCn1ncc(Br)c(Br)c1=O)c1ccc(F)cc1,-10%,0%,-25%[12.7 µM],9.5µM*,50µM*,32%
CCCNC(=O)c1ccccc1NC(=O)c1ccccc1SC,-14%,-26%,25µM*,-12%,-8%,23%
COc1cc(-c2nc(Cn3nnc(C(=O)Nc4ccccc4)c3C)c(C)o2)cc(OC)c1OC,?,-37%,?,.,.,?
O=C(COC(=O)C1CCN(c2ccc(C(F)(F)F)cn2)CC1)Nc1ccc(Cl)cc1,1%,8%,7%[0.501 µM],-7%,.,52%

# Screens: PubChem, National Center for Advancing Translational Sciences (NCATS)
